# Experimental data reported in ChEMBL document CHEMBL3988442, “University of Dundee, Small-Polar-MMV Screening Library” (2021).
# The campaign covered roughly 48,000 compounds. About 13,000 (27%) showed an effect of 50% or more. The list shows a part of the results.
# System: Wolbachia pipientis
# Assay: Anti-Wolbachia Cell-Based Screen
# Type: functional
# Set-up: scale not given: in the data most compounds retested in dose-response had high values
# Conditions: 5 µM
row,Structure (SMILES),Percent Effect [%]
1,Cn1ccc(CN2CCC3(CC2)CC(Nc2ccccn2)CO3)n1.O=C(O)C(F)(F)F (centres undefined),-6.155
2,CCc1ccc(O)c(C(=O)N2CCN(CC(=O)N3CCCCC3)CC2)c1,-4.126
3,Cc1cc(N(C)CCCn2cccn2)nc(-c2cccnc2)n1,95.65
4,COc1cccc(-c2ncc(CN3CC[C@H]4CC[C@@H](C3)N4)s2)c1,-2.167
5,CCCOCC(=O)N1CCCC(c2nnc(CN3CCCCC3)n2C)C1 (centres undefined),-4.962
6,CCc1ccc2nc(C)cc(C(=O)NCc3csc(N(C)C)n3)c2c1,-26.8
7,Cl.O=C(Nc1cccc(C(=O)OCC2CCCN2)c1)c1ccoc1 (centres undefined),-16.18
8,Cc1ccc2nc(C)cc(C(=O)NCc3csc(N(C)C)n3)c2c1,-3.48
9,Cc1cc2nc(C(C)C)cc(NCCNc3ncccc3C)n2n1,112.1
10,O=C1C[C@H]2CC[C@@H](CN1)N2C(=O)CCc1ccccc1,110.6
11,CS(=O)(=O)Cc1nc(CN2CCCc3sccc3C2)cs1,11.89
12,CCS(=O)(=O)c1ncc(CN2CCN(C)CC2)n1CCc1ccccc1,2.419
13,O=C(CCc1ccccc1)NCC1CCN(Cc2ccsc2)CC1,3.98
14,CCC(C)(NCc1nnc(C(C)(C)C)o1)c1nccs1 (centres undefined),-1.916
15,CC(=O)Nc1nc(C(=O)N2CCC(Nc3cccnn3)CC2)cs1,-3.618
16,COc1cccc(-n2nnc(C(=O)N3CCN(C)CC3C)c2C)c1 (centres undefined),13.25
17,COCCN(Cc1sccc1C)Cc1nccn1CCOC,4.16
18,COc1cccc(OC2CN(C(=O)c3ccnc(OC)c3)C2)c1,6.103
19,CN1CCC(c2cc(CCO)ncn2)C1 (centres undefined),105.5
20,COc1ccccc1CN1CCC(Cc2cnc(CN(C)C)cn2)CC1,110
21,Cc1c(C(=O)NCC2CCN(Cc3c[nH]cn3)C2)[nH]c2ccccc12 (centres undefined),1.148
22,CC(C)c1nnc(NC(=O)CN2C(=O)c3ccccc3NC2C(C)C)s1 (centres undefined),94.59
23,O=c1[nH]c(=O)n(CC(O)c2ccc(F)cc2F)cc1Cl (centres undefined),-0.7239
24,N#Cc1ccc(S(=O)(=O)NC(=O)c2ccc3c(c2)COC3)cc1,-13.21
25,CC1CCN(S(=O)(=O)NCc2ccccc2Cn2cccn2)CC1,110.3
26,O=C(c1cnccn1)N1CCC2(CCCN(Cc3ccoc3)C2)C1 (centres undefined),7.611

row,Structure (SMILES),Percent Effect [%]
1,CC(C)(C)c1nc(CN2CCC(N3CCCCC3)CC2)no1,3.179
2,CN(Cc1ccccc1F)C(=O)c1cc(Cl)c[nH]1,92.86
3,CC1=CC(C)(C)N(CN2C(=O)c3ccccc3C2=O)c2ccccc21,-12.76
4,O=C(O)C(F)(F)F.O=C(O)C(F)(F)F.O=C(O)C(F)(F)F.c1ccc(CN2CCc3c(COCC4CC4)cncc3C2)nc1,97.89
5,CCCn1ccnc1-c1nccn1CCn1cnnc1,87.43
6,CN(Cc1ccccc1Cl)C(=O)c1cc(CN2CCC(O)CC2)on1,-7.03
7,O=C(NCCNc1ncccn1)Nc1cc(C(F)(F)F)c[nH]c1=O,-3.235
8,Cc1cnn(CC2CN(Cc3nnc(C(C)C)o3)CCO2)c1 (centres undefined),101.2
9,CN(C)C1CCN(C(=O)c2cc(-c3ccn(C)n3)n3ccccc23)CC1.O=C(O)C(F)(F)F,86.54
10,O=C(c1cn(CC(=O)N2CCCC2)c2ccccc12)C1CC1,-23.59
11,CCn1cc(CN2CCN(Cc3cccc(OC)c3)C(=O)C2)cc1C#N,-7.886
12,Cc1nc(C)n(CC2CCCN(CC(=O)Nc3nncs3)C2)n1 (centres undefined),-5.341
13,Cc1csc(N2CCCN(C(=O)c3cccs3)CC2)n1,5.258
14,O=C(O)C(F)(F)F.O=C(c1ccc2ccccc2n1)N1CCC2(CCN2c2ncccn2)C1 (centres undefined),82.49
15,CCC(NC(=O)CN(C)Cc1ccc(C)o1)c1ccc(Br)cc1 (centres undefined),7.959
16,CCc1n[nH]c(C(=O)NCCn2ccc(C)n2)c1C,161.5
17,NC(=O)N1CCCC(C(=O)NCCOc2ccc3c(c2)OCO3)C1 (centres undefined),6.711
18,COc1ccc(C)cc1CN(Cc1ncc(C)o1)C1CCN(C)C1 (centres undefined),18.81
19,O=C(CCc1ccccc1)C1CCCN(Cc2cncn2C2CC2)C1 (centres undefined),-3.844
20,Cc1nc(N(C)C2CCCCC2)ncc1C(C)NC(=O)c1cccnc1 (centres undefined),7.363
21,Cc1cnc(CNC(=O)NCc2cccnc2N(C)C)s1,-3.719
22,CCOc1ccccc1-c1cc2c(cc1C(N)=O)OCO2,-7.69
23,Cn1cnc2c1C(COCc1cccnc1)N(Cc1nccs1)CC2.O=C(O)C(F)(F)F.O=C(O)C(F)(F)F.O=C(O)C(F)(F)F (centres undefined),0.7375
24,CCN(CC)C(=O)CN1CCCC1c1nc(C)c2c(n1)N(C)C(=O)CC2 (centres undefined),125.7
25,Cc1ccc(S(=O)(=O)N2CCCC3(CCCN3S(C)(=O)=O)C2)cc1F (centres undefined),98
26,NC(=O)c1ccc(S(=O)(=O)NCCc2ccccn2)cc1,-9.373

row,Structure (SMILES),Percent Effect [%]
1,CNC(=O)c1sccc1S(=O)(=O)Nc1ccc(C)cc1,10.06
2,COc1ccc(CN(C)[C@@H]2CN(S(=O)(=O)C(C)C)C[C@H]2O)cc1,105.6
3,Cc1cccnc1NCCNC(=O)C1CCN(Cc2ccco2)CC1,-35.11
4,Cc1nc(N2CCCCC2)ncc1-c1cc(=O)[nH]c(N2CCCC2)n1,-11.82
5,CCN(CC)C(=O)c1cc(C2CCCN2C)ccn1.O=CO (centres undefined),-4.853
6,CN(C(=O)CN1CCCC1=O)C1CCCN(C2Cc3ccccc3C2)C1 (centres undefined),-3.019
7,Cc1ccc(NC2CCN(C(=O)CCOCC(F)(F)F)CC2)nn1,69.22
8,Cc1noc(C)c1CN1C(=O)[C@H]2CC[C@@H]1CN(Cc1ccc(Cl)cc1)C2,-8.21
9,O=C(O)C(F)(F)F.O=S(=O)(C1CC1)N1CCC2(CC1)CN(Cc1nccs1)CCO2,4.912
10,CCSc1ccc(NC(=O)NC(C)c2c(C)nn(C)c2C)cn1 (centres undefined),-34.73
11,COc1ccc(CN2C[C@@H]3COC[C@]3(COc3cccnc3)C2)cc1.O=C(O)C(F)(F)F.O=C(O)C(F)(F)F,13.03
12,Cc1cc(N2CCc3c(nc(C(C)C)n3C)C2)nc(N)n1,12.43
13,CCCN1CCCn2c(nc(CNC(=O)c3nccn3C)cc2=O)C1.O=C(O)C(F)(F)F,-4.018
14,COCC(NC(=O)NCc1sccc1C)c1ccco1 (centres undefined),-5.912
15,CCN(CC)CCSc1nnc(N2CCN(c3ccc(F)cc3)CC2)s1,10.77
16,O=S1(=O)C[C@@H]2[C@H](C1)N(Cc1ncc[nH]1)CCN2CCCc1ccccc1,97.44
17,O=C(c1cc(Br)ccc1Cl)N1CCN(Cc2ccco2)CC1,8.904
18,N#Cc1ccc(F)c(CNC(=O)NCCC(=O)NC2CCCC2)c1,6.795
19,C[C@]1(O)CCN(Cc2c[nH]cn2)C[C@@H]1Oc1cccc(F)c1,125.6
20,Cc1noc(C)c1-c1n[nH]c2c1CN(S(=O)(=O)c1ccsc1)CC2,10.76
21,CCOCC1CN(C(=O)COc2ccccc2)Cc2cn(C)nc21 (centres undefined),-5.674
22,Cc1cnc(C)c(N2CCN(CCCc3[nH]nc(C)c3C)CC2)n1,13.39
23,O=C(C1CC12CCC2)N1CCC(n2cc(-c3ccsc3)nn2)CC1 (centres undefined),-51.66
24,CN(Cc1ccccc1NCc1cccnc1)C(=O)c1cccs1,7.108
25,O=C1CCCN1Cc1ncn2c1CN(C(=O)c1cccc(F)c1)CCC2,7.876
26,OC(COCc1ccc(Cl)cc1)CN1CCC(c2ccn[nH]2)CC1 (centres undefined),-1.567

row,Structure (SMILES),Percent Effect [%]
1,Cc1cnc(-c2nc(-c3cccc(CN4CCOCC4)c3)no2)cn1,4.673
2,C[C@H](NS(C)(=O)=O)C(=O)NCc1cc(-c2ccco2)n[nH]1,75.56
3,O=C(N1CCCC(n2cncn2)C1)C1(c2cccc(F)c2)CC1 (centres undefined),123
4,Cn1cccc1C(=O)NCc1cnc2n1CCN(CC1CC1)C2.O=C(O)C(F)(F)F,-11
5,CC(O)CN1CCN(C(=O)c2ccc(Cn3cccc3)cc2)CC1 (centres undefined),3.366
6,CCn1c(CNC(=O)Nc2nc(C)c(C)o2)nc2ccccc21,89.34
7,CCc1cnc(N)nc1NCCC(=O)NC1CCCCC1,31.74
8,Cl.Cl.Cn1cnc2c(-c3cccnc3)nc(C3CCNCC3)cc21,-57.7
9,CC(C)c1cc(C(=O)N2CCN(Cc3ccc(C#N)cc3)CC2)n[nH]1,1.28
10,Cc1noc(C)c1C(=O)N1CCSc2ccc(Cl)cc21,93.15
11,CCc1cccc(N2CCC(NC(=O)c3cc[nH]n3)CC2)c1,15.39
12,OC1CCCOC12CCN(c1ncccn1)CC2 (centres undefined),8.98
13,Cc1cnc(-c2nc(O)c3c(n2)CN(C(=O)CC2CCCC2)CC3)cn1,148.5
14,O=C(O)C(F)(F)F.c1ccc(C[C@H]2CN(Cc3nccs3)CC[C@@H]2OCC2CC2)cc1,-18.04
15,COCCNS(=O)(=O)c1cccc2c1CN(C(=O)c1cnccn1)CC2,-8.732
16,CNC(=O)c1c(C)cccc1NCC(=O)Nc1cc(C)nn1C,-2.295
17,CCCC(=O)N(C)Cc1cccc(OC(C)C)c1,0.3075
18,CN1C(=O)C[C@@H]2[C@@H]1CCN2C(=O)c1ccc[nH]1,-0.2597
19,CC(C)CCN1CN=C(NS(=O)(=O)c2ccc(F)cc2)NC1,13.74
20,CCOC1CCC2(CCN(C(=O)c3csnn3)CC2)c2ccccc21 (centres undefined),117.6
21,NCc1csc(CCc2ccccc2)n1,-7.942
22,CC(C)N(C)C(=O)C1CCC(=O)N(CCc2cccc(F)c2)C1 (centres undefined),-15.9
23,CC(C)C(=O)N1CCC12CCCN(C(=O)c1ccccc1)C2 (centres undefined),-15.79
24,O=c1[nH]nc(CNCc2ccc(OC34CCCN(CC3)C4)cc2)[nH]1 (centres undefined),93.23
25,CN(CCN1CCOCC1)S(=O)(=O)CC1CCCC1,-5.333
26,CCc1nc(C2CCCN2c2ncc(C(N)=O)cc2Cl)no1 (centres undefined),-14.14
